Experimental data reported in the supplement of paper PMC9023506.
Where a name gives a salt, the structure may show the parent alone.

The compounds below were run on Danio rerio larvae (5 dpf) (assay: startle response to 20-s acoustic pulses, difference vs DMSO (percentage points (treated minus DMSO)); higher = more of the behaviour than the DMSO vehicle control). Details: 10 µM; exposure time: 3 h pre-incubation + 3 h imaging.
Protocol: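 5-dpf wild-type zebrafish larvae were imaged in 96-well plates. They were treated with 190 Tocris FDA-approved drugs at 10 µM (1 µl/ml DMSO) for 3 h before and 3 h during imaging at 28.5 °C, 48 larvae per drug. Automated image analysis gave % time moving and optomotor responses. Values are drug group mean minus DMSO vehicle mean (n=844), in percentage points, for 10 behaviours.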

Row | Structure (SMILES) | startle response to 20-s acoustic pulses
1 | Cc1cccc(CN2CCN(C(c3ccccc3)c3ccc(Cl)cc3)CC2)c1 (stereo not given) [Meclizine dihydrochloride] | -8.16
2 | CCCCC(=O)N(Cc1ccc(-c2ccccc2-c2nnn[nH]2)cc1)[C@H](C(=O)O)C(C)C [Valsartan] | -0.147
3 | Nc1ccn([C@@H]2O[C@H](CO)[C@@H](O)C2(F)F)c(=O)n1 [Gemcitabine hydrochloride] | 3.92
4 | O=C(c1ccc(OCCN2CCCCC2)cc1)c1c(-c2ccc(O)cc2)sc2cc(O)ccc12 [Raloxifene hydrochloride] | 1.88
5 | CC(C)c1ccc2oc3nc(N)c(C(=O)O)cc3c(=O)c2c1 [Amlexanox] | 0.978
6 | Clc1ccccc1C(c1ccccc1)(c1ccccc1)n1ccnc1 [Clotrimazole] | 4.06
7 | CCOC(=O)[C@H](CCc1ccccc1)N[C@H]1CCc2ccccc2N(CC(=O)O)C1=O [Benazepril hydrochloride] | -1.74
8 | CC1(C)O[C@@H]2[C@@H](CO[C@@]3(COS(N)(=O)=O)OC(C)(C)O[C@@H]23)O1 [Topiramate] | 0.811
9 | C[C@]12CCC(=O)C=C1CC[C@@H]1[C@@H]2[C@@H](O)C[C@@]2(C)[C@H]1CC[C@]2(O)C(=O)CO [Hydrocortisone] | 0.897
10 | Brc1c(NC2=NCCN2)ccc2nccnc12 | -4.57
11 | Nc1cc(N2CCCCC2)nc(N)[n+]1[O-] [Minoxidil] | -2.65
12 | CC(CCc1ccc(O)cc1)NCCc1ccc(O)c(O)c1 (stereo not given) [Dobutamine hydrochloride] | 2.42
13 | CNC(=O)c1ccccc1Sc1ccc2c(/C=C/c3ccccn3)n[nH]c2c1 [Axitinib] | -7.73
14 | COc1cc([C@@H]2c3cc4c(cc3[C@@H](O[C@@H]3O[C@@H]5CO[C@@H](C)O[C@H]5[C@H](O)[C@H]3O)[C@H]3COC(=O)[C@H]23)OCO4)cc(OC)c1O [Etoposide] | -1.98
15 | Cc1cc(C2CCCCC2)n(O)c(=O)c1 [Ciclopirox] | -9.88
16 | CC(C)COCC(CN(Cc1ccccc1)c1ccccc1)N1CCCC1 (stereo not given) [Bepridil hydrochloride] | -5.17
17 | OCCN1C[C@H](O)[C@@H](O)[C@H](O)[C@H]1CO [Miglitol] | -1.17
18 | Nc1nc(F)nc2c1ncn2[C@@H]1O[C@H](CO)[C@@H](O)[C@@H]1O [Fludarabine] | 3.23
19 | NS(=O)(=O)Cc1noc2ccccc12 [Zonisamide] | 8.21
20 | CC(C)N(CCCCOCC(=O)NS(C)(=O)=O)c1cnc(-c2ccccc2)c(-c2ccccc2)n1 [Selexipag] | -1.31

Row | Structure (SMILES) | startle response to 20-s acoustic pulses
21 | CCOC(=O)C1=C(C)NC(C)=C(C(=O)OC)C1c1cccc(Cl)c1Cl (stereo not given) [Felodipine] | 9.85
22 | C[C@H](Cc1cc2c(c(C(N)=O)c1)N(CCCO)CC2)NCCOc1ccccc1OCC(F)(F)F [Silodosin] | 2.96
23 | O=c1n(CCCN2CCN(c3cccc(Cl)c3)CC2)nc2ccccn12 [Trazodone hydrochloride] | 2.64
24 | COc1cc2ncnc(Nc3ccc(F)c(Cl)c3)c2cc1OCCCN1CCOCC1 [Iressa] | -2.19
25 | COc1ccc(C[C@@H](C)NC[C@H](O)c2ccc(O)c(NC=O)c2)cc1 [Arformoterol tartrate] | -9.44
26 | CN1CCN(CCCN2c3ccccc3Sc3ccc(Cl)cc32)CC1 [Prochlorperazine dimaleate] | -7.34
27 | C#CCN[C@@H]1CCc2ccccc21 [Rasagiline mesylate] | 2.17
28 | CC(C)(C(=O)O)c1ccc(C(O)CCCN2CCC(C(O)(c3ccccc3)c3ccccc3)CC2)cc1 (stereo not given) [Fexofenadine hydrochloride] | 4
29 | Cc1ccsc1C(=CCCN1CCC[C@@H](C(=O)O)C1)c1sccc1C [Tiagabine hydrochloride] | 5.98
30 | CCOc1cc(CC(=O)N[C@@H](CC(C)C)c2ccccc2N2CCCCC2)ccc1C(=O)O [Repaglinide] | -5.51
31 | C[C@H]1O[C@H](O[C@H]2[C@H](O)[C@@H](O)[C@@H](O[C@H]3[C@H](O)[C@@H](O)C(O)O[C@@H]3CO)O[C@@H]2CO)[C@H](O)[C@@H](O)[C@@H]1N[C@H]1C=C(CO)[C@@H](O)[C@H](O)[C@H]1O (stereo not given in full) [Acarbose] | -6.81
32 | C[C@@H](O[C@H]1OCCN(Cc2n[nH]c(=O)[nH]2)[C@H]1c1ccc(F)cc1)c1cc(C(F)(F)F)cc(C(F)(F)F)c1 [Aprepitant] | -6.92
33 | CN(C)CCc1c[nH]c2ccc(Cn3cncn3)cc12 [Rizatriptan benzoate] | 4.29
34 | CC(C)OC(=O)C(C)(C)Oc1ccc(C(=O)c2ccc(Cl)cc2)cc1 [Fenofibrate] | -3.27
35 | CCCc1nn(C)c2c(=O)[nH]c(-c3cc(S(=O)(=O)N4CCN(C)CC4)ccc3OCC)nc12 [Sildenafil citrate] | 0.54
36 | CCc1c2c(nc3ccc(OC(=O)N4CCC(N5CCCCC5)CC4)cc13)-c1cc3c(c(=O)n1C2)COC(=O)[C@]3(O)CC | 1.92
37 | Cc1cc2c(s1)Nc1ccccc1N=C2N1CCN(C)CC1 [Olanzapine] | -0.064
38 | CC(C)c1nc(CN(C)C(=O)N[C@H](C(=O)N[C@@H](Cc2ccccc2)C[C@H](O)[C@H](Cc2ccccc2)NC(=O)OCc2cncs2)C(C)C)cs1 [Ritonavir] | 1.92
39 | CO[C@H]1/C=C/O[C@@]2(C)Oc3c(C)c(O)c4c(O)c(c5c(nc6cc(C)ccn65)c4c3C2=O)NC(=O)/C(C)=C\C=C\[C@H](C)[C@H](O)[C@@H](C)[C@@H](O)[C@@H](C)[C@H](OC(C)=O)[C@@H]1C [Rifaximin] | 2.34
40 | CCCc1nc2c(C)cc(-c3nc4ccccc4n3C)cc2n1Cc1ccc(-c2ccccc2C(=O)O)cc1 [Telmisartan] | 3.69
